# Sampled rows, rich in hits. Any-hit rate of the full collection: about 1.1%.
# MOR-DOR inv ag: inverse agonists of human mu-delta opioid receptor heterodimerization; P35372+P41143; cell-based MOR-DOR heterodimer luminescence, inverse agonism; inhibition, % at 9.3 µM; 340,000 compounds, 0.21% hits; in the data active = inhibition above about 22%, passing the limit was not always enough;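 also: 0% = cells with DMSO and 100% = wells without cells with DMSO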
# MOR-DOR ag: agonists of human mu-delta opioid receptor heterodimerization; P35372+P41143; cells, OPRM1-OPRD1 heterodimerization, luminescence; activation, % at 9.3 µM; 340,000 compounds, 0.3% hits;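 also: 0% = vehicle-treated cells and 100% = reference agonist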
# HTR5A ag ctr: activates human HTR5A in OPRM1-OPRD1 agonist counter-screen; P47898; 340,000 compounds, 0.61% hits; activation, % at 9.3 µM; HTR5A agonist assay, luminescence, cell-based; in the data active = activation mostly above about 9.5%, no sharp cut-off; inactive = mostly below about 7.6%;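 also: 0% = cells with vehicle only and 100% = reference agonist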
# Target sequence (P47898 whole entry, looked up): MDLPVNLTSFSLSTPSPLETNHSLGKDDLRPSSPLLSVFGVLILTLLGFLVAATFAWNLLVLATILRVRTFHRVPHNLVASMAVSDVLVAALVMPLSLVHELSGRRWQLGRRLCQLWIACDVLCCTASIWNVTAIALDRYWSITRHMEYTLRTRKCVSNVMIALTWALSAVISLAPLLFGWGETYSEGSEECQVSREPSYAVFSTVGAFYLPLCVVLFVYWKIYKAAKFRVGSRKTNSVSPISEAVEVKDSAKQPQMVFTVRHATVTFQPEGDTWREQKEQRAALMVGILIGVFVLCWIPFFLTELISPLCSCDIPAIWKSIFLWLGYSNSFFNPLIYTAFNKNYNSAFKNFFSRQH
# HTR5A inv ctr: inverse agonist of human HTR5A in OPRM1-OPRD1 counter-screen; P47898; HTR5A cell line, luminescence, inverse agonism; inhibition, % at 9.3 µM; 340,000 compounds, 0.083% hits; AID 504634; in the data active = inhibition mostly above about 23%, no sharp cut-off; inactive = mostly below about 18%;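 also: 0% = cells with DMSO and 100% = no-cell wells with DMSO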
# OPRM1-D1 ag cf: confirmation of human OPRM1-OPRD1 heterodimerization agonists; 830 compounds, 45% hits; activation, % at 9.3 µM; shares compounds with MOR-DOR ag; cells, MOR-DOR heterodimerization, luminescence complementation;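 also: 0% = vehicle-treated cells and 100% = reference agonist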
# HTR5A ag ctr2: counter-screen for OPRM1-OPRD1 agonists: human HTR5A agonism; shares compounds with MOR-DOR ag; HTR5A agonist counterscreen, cell luminescence; activation, % at 9.3 µM; 830 compounds, 8% hits; AID 504905; in the data active = activation above about 17%;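 also: 0% = vehicle-treated cells and 100% = reference agonist response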
# Active calls of the source: *; i = inactive; · = no result given. Rule as the data show it, unless noted: active = activation above about 18%; inactive = the rest.
SMILES,MOR-DOR inv ag,MOR-DOR ag,HTR5A ag ctr,HTR5A inv ctr,OPRM1-D1 ag cf,HTR5A ag ctr2
Cc1oc(-c2ccc3c(c2)OCCO3)cc1C(=O)NC(CCC(=O)O)C(=O)O (stereo not drawn),-11,2,2,-5,·,·
C=CCc1cccc(CNc2nc3ccccc3n2CCC)c1O,-43,8,1,1,·,·
C=C1c2cc(C)ccc2NC(=O)N1c1ccc(C)cc1,23,-5,3,7,·,·
Cc1ccc(OCC(=O)NNC(=S)NC(=O)C(C)(C)C)c(Br)c1,26,-5,1,-2,·,·
CCC(OC(=O)CN1C(=O)c2ccccc2C1=O)C(=O)NC1CCCC1 (stereo not drawn),7,-1,2,-6,·,·
Cc1ccc(C(C)NC(=O)Cc2cccs2)c(C)c1 (stereo not drawn),12,-2,1,-2,·,·
COc1ccc(CC(=O)NCC(c2ccc(OC)cc2)N(C)C)cc1 (stereo not drawn),-160,31*,-1,3,3,1
CCOC(=O)C1(CCOc2ccccc2)CCN(Cc2ccc(O)cc2)CC1,-2,0,-8,27,·,·
C/C(=N/Nc1ccnc2cc(Cl)ccc12)c1ccc(O)cc1,-45,8,4,8,·,·
NC(=O)c1cc(-c2csc(NCCc3ccccc3)n2)ccc1O,-102,19*,0,1,20*,-1
c1ccc(CN2CCN(C(c3ccccc3)c3ccccc3)CC2)cc1,-131,26*,-3,-15,19*,-4
CCCCN(C)CCCNC(=O)C1(O)c2ccccc2NC(=O)N1c1ccc(Cl)cc1 (stereo not drawn),-1,0,-3,12,·,·
CC(Cc1ccccc1)C(=O)Nc1ccc(Br)cc1 (stereo not drawn),-27,5,-1,14,·,·
CC(C)c1ccc(NC(=O)N(CCc2nc3ccccc3[nH]2)C2CCCC2)cc1,-148,25*,2,-9,37*,0
O=C(COC(=O)/C=C/c1cccc([N+](=O)[O-])c1)NCc1ccco1,1,0,0,0,·,·
COc1ccc(C2Nc3ccccc3C(=O)N2c2ccc(F)cc2)cc1CSc1ccccn1 (stereo not drawn),-226,38*,-4,10,46*,3
CC1(NC(=O)CC(c2ccccc2)(c2ccccc2)c2ccccc2)CCN(CCCc2ccccc2)C1=O (stereo not drawn),i,237*,3,18,193*,-2
COc1ccc(CCNC(=O)CC2SC(=NCc3ccccc3OC)NC2=O)cc1 (stereo not drawn),8,-2,1,-2,·,·
O=C1NCN(c2ccccc2)C12CCN(CCCC(c1ccc(F)cc1)c1ccc(F)cc1)CC2,-166,31*,6,-22,0,5
CCOC(=O)C1(CC2CCCCO2)CCN(Cc2cc(F)ccc2-n2cccn2)CC1 (stereo not drawn),-298,61*,-4,0,66*,2
Oc1ccccc1N1CCN(C(c2ccccc2)c2ccccc2)CC1,-171,27*,10,-29,23*,-2
COc1ccc(NS(=O)(=O)c2cccc3cccnc23)cc1,11,-2,3,-23,·,·
CCOC(=O)c1c2c(n(-c3ccc(OC)cc3)c1C)C(=O)C(=O)c1ccccc1-2,-97,20*,10,-40,15,1
O=C1NC(c2ccccc2)=C(c2ccc3ccccc3n2)C(c2ccccc2)N1 (stereo not drawn),-2,0,-1,3,·,·
COc1cc2c(cc1OC)CN(C(=O)Nc1ccccc1Cl)CC2,10,-2,-1,-2,·,·
SMILES,MOR-DOR inv ag,MOR-DOR ag,HTR5A ag ctr,HTR5A inv ctr,OPRM1-D1 ag cf,HTR5A ag ctr2
Cc1ccc2[nH]c3c(N4CCc5ccccc5C4)ncnc3c2c1,i,371*,5,-4,15,19*
Cc1cc(C)cc(NS(=O)(=O)CCCS(=O)(=O)Nc2cc(C)cc(C)c2)c1,-145,30*,6,-22,1,-4
CC1CC(C)CN(S(=O)(=O)N2CCCC(C(=O)NC3CCCCC3C)C2)C1 (stereo not drawn),8,-2,-4,5,·,·
CCOC(=O)C1=C(C)N(Cc2ccccc2)C(=O)NC1c1ccccc1OS(=O)(=O)c1ccccc1[N+](=O)[O-] (stereo not drawn),-380,65*,-2,6,1,-4
CC(=O)C1CCC2C3CC=C4CC(SC(=N)N)CCC4(C)C3CCC12C (stereo not drawn),-185,42*,5,-19,79*,5
O=C(O)CCCCCCCCCCP(=O)(c1ccccc1)c1ccccc1,15,-3,1,-2,·,·
Cc1ccc(OCCOc2ccc(Br)cc2/C=N\NC(N)=O)cc1,-98,20*,8,-20,1,71*
COc1ccccc1NS(=O)(=O)c1cccc(C(=O)NCC(c2ccccc2OC)N2CCCC2)c1 (stereo not drawn),5,-1,10,9,·,·
Cc1ccc(NC(=O)CSc2nc(N)c3cc4c(nc3n2)CCCC4)cc1,-156,29*,2,-22,28*,1
NC1=NC2(CCN(Cc3ccccc3)CC2)n2c(nc3ccccc32)N1,-245,50*,-1,-4,28*,1
CCC1CCCCN1S(=O)(=O)c1ccc2[nH]c(=O)ccc2c1 (stereo not drawn),3,-1,-1,-10,·,·
CCOC(=O)C1CCN(CCCSc2ccc(C)cc2)CC1,-1,0,0,0,·,·
Cc1noc(C)c1COc1ccc(C(=O)OCC(=O)N2CC3(C)CC2CC(C)(C)C3)cc1 (stereo not drawn),-2,0,-1,-31,·,·
COc1ccc(C(CNC(=O)C(C)c2ccc3cc(OC)ccc3c2)N(C)C)cc1 (stereo not drawn),-188,23*,5,-15,56*,-4
O=S(=O)(NCCSc1nnc(-c2ccco2)n1-c1ccccc1)c1ccccc1,-78,19*,2,-14,1,15
Cc1ccc(C(=O)C2C(c3ccc(-c4ccccc4[N+](=O)[O-])o3)NC(=O)NC2(O)C(F)(F)F)cc1 (stereo not drawn),-114,21*,2,0,4,5
COC(=O)c1c(NC(=O)CSc2n[nH]c(N)n2)sc(C)c1C,8,-1,-1,0,·,·
CC(=O)c1ccccc1NC(=O)CN1C(=O)NC2(CCCCCCC2)C1=O,9,-2,-1,4,·,·
CCCCc1ccc(NC(=S)N2CCN(C)CC2)cc1,11,-2,0,1,·,·
Cc1cc(/C=C2\SC(=Nc3ccc(F)cc3)NC2=O)c(C)n1-c1ccc(S(N)(=O)=O)cc1,i,125*,4,-12,24*,3
Nc1nc(SCC(=O)Nc2ccc(Br)cc2Br)n[nH]1,2,0,0,-1,·,·
COc1ccc(C(CNC(=O)c2cncc(Br)c2)N(C)C)cc1 (stereo not drawn),i,274*,-1,3,232*,-1
O=C1Cc2c([nH]c3ccc([N+](=O)[O-])cc23)-c2ccccc2N1,-108,22*,1,-3,9,2

# Screening data (PubChem)
